Experimental data reported in paper PMC7819943, “Rice protein-binding microarrays: a tool to detect cis-acting elements near promoter regions in rice”.
The full ranking holds about 39,000 sequences; the median of “fluorescence intensity (a.u.)” is about 4,300, and the highest 2% start at about 39,000. Many of the other results were omitted from the sample, so the highest values are more common in it than they were.

These sequences were tested against T1, OsSMF1 (Oryza sativa, UniProt Q6ZLB0 1-436) (assay: protein-binding microarray (RPBM); PBS, 2% BSA, 51.3 ng/ul salmon testes DNA, 50 uM zinc acetate, 200 nM TF, 25 C, 1 h; high values mean tight binding). Settings: protein: recombinant; tags: N-terminal polyhistidine and DsRed monomer fusion (pET32a); chain copies: 2; label: CyDye5-dUTP incorporated in the synthesized complementary strand; 3' TTTTT single-stranded linker to array surface; dsDNA, one strand shown.
T1 sequence: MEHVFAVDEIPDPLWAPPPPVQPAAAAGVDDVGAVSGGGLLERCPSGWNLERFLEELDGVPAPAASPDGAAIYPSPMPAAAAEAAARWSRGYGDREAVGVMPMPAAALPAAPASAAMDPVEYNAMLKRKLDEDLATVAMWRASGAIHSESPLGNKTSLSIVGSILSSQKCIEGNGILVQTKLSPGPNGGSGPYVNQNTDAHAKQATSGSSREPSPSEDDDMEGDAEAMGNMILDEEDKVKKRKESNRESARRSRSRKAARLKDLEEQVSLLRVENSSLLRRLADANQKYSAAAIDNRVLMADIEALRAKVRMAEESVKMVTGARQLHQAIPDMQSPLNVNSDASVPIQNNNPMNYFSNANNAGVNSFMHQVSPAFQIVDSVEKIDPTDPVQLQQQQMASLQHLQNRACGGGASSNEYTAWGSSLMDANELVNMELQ
How it was run: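 An Axon 4000B scanner gave the binding signal as per-feature fluorescence intensity in arbitrary units. This followed washing of a custom Agilent array that had been incubated for 1 h at 25 °C with 200 nM protein in PBS, 2% BSA, salmon testes DNA and 50 µM zinc acetate. The proteins were transcription factors fused at the N-terminus to polyhistidine and DsRed, expressed in E. coli BL21-CodonPlus and purified on Ni–NTA.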

Sequence	binding signal
TATTTTATATTAGTGTTCAAACGTTCGATGTGACATGTGTCGGAGTCACCTAGTGCAG	3930 fluorescence intensity (a.u.)
GACTTGATTACCACGCGTATACTATATAGGACAAAATTGCCGGAGTCACCTAGTGCAG	3190 fluorescence intensity (a.u.)
TTATTATTAGTAAATATGTAGTTTTACGATATTTAGTCTTCGGAGTCACCTAGTGCAG	44400 fluorescence intensity (a.u.)
ACATTACCAAATTTTAACAATGCCAAAATTTTGGTAAGGTCGGAGTCACCTAGTGCAG	3450 fluorescence intensity (a.u.)
GTTGGTGGTGGAGCGGGAGGAGGTGCCGGTGGAGGCGGTGCGGAGTCACCTAGTGCAG	53000 fluorescence intensity (a.u.)
AATACTGAATACTAGTGCAACGTCATTGAAAATTTTATCCCGGAGTCACCTAGTGCAG	5090 fluorescence intensity (a.u.)
TTGCTGCAAATGACGTCGACATGTGCGTGGCATACCATGGCGGAGTCACCTAGTGCAG	15000 fluorescence intensity (a.u.)
CGACATTAAAGATTATGAATATTATGGGCAAATATAGGTCCGGAGTCACCTAGTGCAG	57600 fluorescence intensity (a.u.)
TGCGAGGTGGTGGTGATTGCTTCGTCGGCTGTTGATTTCTCGGAGTCACCTAGTGCAG	3300 fluorescence intensity (a.u.)
CGAGGTTGCCCCTCCCCTCTCCTACGTGGTCGTGCCCCAACGGAGTCACCTAGTGCAG	5410 fluorescence intensity (a.u.)
ATATATTCTATGTGGTCTGCCCACACGCAAGCATGAGCTCCGGAGTCACCTAGTGCAG	3740 fluorescence intensity (a.u.)
TTCATCCTATCACATCAAATATTTGGATACATACATGGAGCGGAGTCACCTAGTGCAG	45500 fluorescence intensity (a.u.)
GCGTGGTGCTGGTCTCCAAGGATCCCGACAACATCCGCGACGGAGTCACCTAGTGCAG	5380 fluorescence intensity (a.u.)
CGGCAGCCACCTCCCCACTCCATCCTCTCGTCCCCTTTTACGGAGTCACCTAGTGCAG	3870 fluorescence intensity (a.u.)
AATATTGTGTGTTGTTGTGTTGTCATCTGATATATTTTAGCGGAGTCACCTAGTGCAG	6470 fluorescence intensity (a.u.)
GCCGCTTCGATGCTGGCGGCAGGGTGGGGCGGGGATGCCTCGGAGTCACCTAGTGCAG	6170 fluorescence intensity (a.u.)
GAGAGAGAGAGAGGGATTTCCCCTTGGCTCCGCGTCGATACGGAGTCACCTAGTGCAG	3520 fluorescence intensity (a.u.)
TGCCCACGCCGCGCCGCCGCCTCCTCCTCCTCCTCCTCCTCGGAGTCACCTAGTGCAG	46900 fluorescence intensity (a.u.)
ACAAACCAACCAACCCTCCTCGCCGCGGCCGCCGCCACCGCGGAGTCACCTAGTGCAG	3400 fluorescence intensity (a.u.)
TACCAGTGTCACGCAGTGACGCAATGGATCATGCTATCCACGGAGTCACCTAGTGCAG	4450 fluorescence intensity (a.u.)
CCAGCCCCGCGCCGGCCGCCGTCCGTCCGCCCGCGCGCGGCGGAGTCACCTAGTGCAG	3540 fluorescence intensity (a.u.)

Sequence	binding signal
AACTTCAATTTCAAATAACAGGGTCAAATAAACAAACCTACGGAGTCACCTAGTGCAG	4590 fluorescence intensity (a.u.)
TTCAAGTCCACATGGTGCTGACGTGAAACTGTCACATACACGGAGTCACCTAGTGCAG	7250 fluorescence intensity (a.u.)
CGTCGTGCTCGTCGACGTCGTGCACTCCGTCGCCATCGTGCGGAGTCACCTAGTGCAG	3220 fluorescence intensity (a.u.)
CCAGGTCAACATTGCCACGTGTGCGGCCACGTCAGCGAAACGGAGTCACCTAGTGCAG	33400 fluorescence intensity (a.u.)
GGTAGCTGATACAGGTATGCAGACGAAAGATCACACCTATCGGAGTCACCTAGTGCAG	32500 fluorescence intensity (a.u.)
ACTAATTGTGGCCATGTTCATCGTGCAGTTCCTTGGATCTCGGAGTCACCTAGTGCAG	17300 fluorescence intensity (a.u.)
ATCGTGATGCAAATGTCGAACTTGGAAGATATCCATGGATCGGAGTCACCTAGTGCAG	39000 fluorescence intensity (a.u.)
CACCCGCACCCGCCCGCACGGCCGCGCCCGCGTCACCACCCGGAGTCACCTAGTGCAG	6150 fluorescence intensity (a.u.)
ACAAATACTGATACATATACCTATACGTATGCGTCACCGTCGGAGTCACCTAGTGCAG	8380 fluorescence intensity (a.u.)
TTGATAATTACTCTTACGTCCCTCACCCTATGCTCCTGTGCGGAGTCACCTAGTGCAG	3440 fluorescence intensity (a.u.)
GGCAAACCAGTAACTAGAAACCACGTTATTCAAAAGCATTCGGAGTCACCTAGTGCAG	3940 fluorescence intensity (a.u.)
AGCTTCGCACTGGGCACGTGTGCCTGTGTGTGGGAGTCAGCGGAGTCACCTAGTGCAG	4070 fluorescence intensity (a.u.)
TAGCGCGGCTGCACAGTACAGTCCGACGTCACAGCTCACTCGGAGTCACCTAGTGCAG	49200 fluorescence intensity (a.u.)
ACCGGCTCACTTATGCGCGCGCGGCGCTGAGGTGGCCGCACGGAGTCACCTAGTGCAG	5200 fluorescence intensity (a.u.)
AATGAGATACTTAGACTTGTGAGGCCCGACGTGTCCAATCCGGAGTCACCTAGTGCAG	4470 fluorescence intensity (a.u.)
GACGATCAAGATCGACACGACCAACGTGGCATGTTGCGTACGGAGTCACCTAGTGCAG	9470 fluorescence intensity (a.u.)
CCTTCCAACATGTTTATTATGCATGAGATGTGTGCAACGACGGAGTCACCTAGTGCAG	3360 fluorescence intensity (a.u.)
TCCCTCCCTCCGCCGCGCCACGCCCACCCACGCATCCATCCGGAGTCACCTAGTGCAG	4110 fluorescence intensity (a.u.)
GTGCTGTTCCTGCATGTGCATGCATGTATGAGTACGTACGCGGAGTCACCTAGTGCAG	3910 fluorescence intensity (a.u.)
CCACGCGGACACTGACACGTCATCATCGTGTTCGTTTCCTCGGAGTCACCTAGTGCAG	39300 fluorescence intensity (a.u.)
CTCCGATACGTATCCCGTACGTATCGCTATTTACTTCGATCGGAGTCACCTAGTGCAG	4930 fluorescence intensity (a.u.)
